Laboratory results published in PMC5540273 (PLoS ONE, 2017).

Experiments:
Details in all cases: concentration: 1 μM, replicates: in singlicate; n = 1
[1] = system: MAPKAPK5
[2] = system: MARK1
[3] = system: MARK2
[4] = system: MARK3
[5] = system: MARK4
[6] = system: MAST1
[7] = system: T1, MEK1
T1 construct: gene MAP2K1

[8] = system: T2, MEK2
T2 construct: gene MAP2K2

[9] = system: T3, MEK3
T3 construct: gene MAP2K3

[10] = system: T4, MEK4
T4 construct: gene MAP2K4

[11] = system: T5, MEK5
T5 construct: gene MAP2K5

[12] = system: T6, MEK6
T6 construct: gene MAP2K6

[13] = system: MELK
[14] = system: MERTK
[15] = system: MET
[16] = system: T7, MINK
T7 construct: gene MINK1

[17] = system: MKK7
[18] = system: MKNK1
[19] = system: MKNK2
[20] = system: T8, MLCK
T8 construct: gene MYLK3
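Note: KINOMEscan kinase panel screen.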

Row | SMILES | %Inh [1] [%] | %Inh [2] [%] | %Inh [3] [%] | %Inh [4] [%] | %Inh [5] [%] | %Inh [6] [%] | %Inh [7] [%] | %Inh [8] [%] | %Inh [9] [%] | %Inh [10] [%] | %Inh [11] [%] | %Inh [12] [%] | %Inh [13] [%] | %Inh [14] [%] | %Inh [15] [%] | %Inh [16] [%] | %Inh [17] [%] | %Inh [18] [%] | %Inh [19] [%] | %Inh [20] [%]
1 | Nc1ncc(-c2cn[nH]c2)c2scc(-c3ccc4c(c3)CCN4C(=O)Cc3ccccc3)c12 [GSK2593067] | 0 | 0 | 7 | 0 | 7 | 0 | 0 | 0 | 0 | 60 | 99.9 | 0 | 32 | 73 | 77 | 33 | 34 | 0 | 11 | 6
2 | O=C1NC(=O)C(c2ccccc2Cl)=C1Nc1cccc(Cl)c1 [SB-342409] | 0 | 0 | 0 | 2 | 0 | 0 | 2 | 5 | 0 | 0 | 53 | 0 | 0 | 1 | 0 | 0 | 23 | 0 | 18 | 3
3 | COc1ccc(NC(=O)c2ccoc2)cc1-c1ccc(C(=O)NCC2CC2)cc1 [GW810437] | 0 | 17 | 0 | 47 | 18 | 56 | 13 | 24 | 36 | 0 | 41 | 16 | 29 | 0 | 0 | 7 | 0 | 0 | 13 | 0
4 | COc1cc(Nc2nccc(N3CCC(NC(=O)Nc4ccc5c(c4)OCO5)C3)n2)cc(OC)c1OC (stereo not shown) [GSK1379766] | 0 | 4 | 0 | 0 | 1 | 0 | 0 | 0 | 2 | 8 | 98.8 | 0 | 0 | 40 | 12 | 0 | 0 | 14 | 66 | 0
5 | Nc1ncc(-c2ccc3nccc(-c4ccncc4)c3c2)cc1S(=O)(=O)N1CCCCC1 [GSK1693850] | 0 | 0 | 15 | 0 | 0 | 0 | 0 | 0 | 13 | 33 | 50 | 12 | 36 | 35 | 0 | 31 | 0 | 2 | 6 | 0
6 | Cc1ccc(NC(=O)c2cccc(N3CCCCC3)c2)cc1-c1ccc(C(=O)NCC2CC2)cc1 [GSK1917008] | 0 | 0 | 0 | 20 | 10 | 0 | 0 | 0 | 0 | 8 | 20 | 35 | 0 | 18 | 0 | 0 | 0 | 10 | 18 | 0
7 | O=C(Nc1n[nH]c2nc(-c3ccccc3)ccc12)C1CC1 [SB-708999] | 0 | 0 | 0 | 0 | 8 | 22 | 6 | 0 | 0 | 0 | 76 | 0 | 13 | 27 | 0 | 71 | 31 | 30 | 1 | 62
8 | Cc1cc(-c2c(-c3ccc(F)cc3)ncn2CCCN2CCOCC2)nc(N)n1 [SB-222517] | 0 | 23 | 0 | 0 | 32 | 14 | 21 | 47 | 23 | 26 | 26 | 29 | 0 | 0 | 0 | 15 | 0 | 0 | 0 | 0
9 | Cl.Cl.NC(CNC(=O)c1cc(Br)c(-c2ccnc3[nH]ccc23)s1)c1ccccc1 (stereo not shown) [GSK1322949] | 0 | 0 | 22 | 0 | 0 | 29 | 0 | 0 | 74 | 57 | 59 | 0 | 74 | 58 | 22 | 69 | 0 | 68 | 99.9 | 70
10 | COc1cc(Nc2ccnc3cc(-c4ccncc4)ccc23)cc(OC)c1OC.Cl [GW494610] | 0 | 1 | 0 | 0 | 9 | 15 | 14 | 0 | 0 | 27 | 99.8 | 0 | 18 | 13 | 13 | 95.1 | 23 | 28 | 14 | 0
11 | Cc1nn2c(=O)cc(N3CCO[C@H](C)C3)nc2n1Cc1cccc(Cl)c1Cl [GSK2373693] | 0 | 0 | 0 | 0 | 0 | 0 | 0 | 0 | 10 | 27 | 19 | 0 | 2 | 17 | 0 | 0 | 0 | 0 | 19 | 0
12 | CCNC(=O)/C=C/c1n[nH]c2cc(Sc3ccccc3C(=O)NC)ccc12 | 18 | 0 | 34 | 0 | 3 | 0 | 17 | 18 | 14 | 0 | 45 | 0 | 7 | 20 | 13 | 56 | 0 | 0 | 1 | 0
13 | CC(=O)Nc1cn2nc(Oc3cccc(NC(=O)c4cccc(C(F)(F)F)c4)c3)ccc2n1 | 0 | 0 | 0 | 8 | 20 | 8 | 0 | 18 | 0 | 0 | 93.3 | 5 | 20 | 73 | 16 | 22 | 0 | 0 | 0 | 0
14 | O=C(Nc1n[nH]c2nc(-c3cccc(O)c3)ccc12)C1CC1 [SB-711805] | 3 | 31 | 30 | 0 | 0 | 42 | 10 | 10 | 41 | 12 | 95.9 | 0 | 3 | 47 | 0 | 51 | 0 | 0 | 26 | 94.5
15 | Cc1ccc(Nc2ccnc(Nc3ccc(C)c(F)c3)n2)cc1O.Cl [GW582868] | 0 | 0 | 0 | 0 | 0 | 28 | 0 | 0 | 13 | 28 | 92.8 | 0 | 0 | 38 | 0 | 0 | 0 | 0 | 7 | 24
16 | O=C(O)C(F)(F)F.O=c1[nH]ccc2nc(N[C@@H]3CCNC3)nc(Nc3cc(Cl)cc(Cl)c3)c12 [GSK2188764] | 47 | 52 | 87 | 85 | 41 | 28 | 79 | 84 | 88 | 72 | 100 | 34 | 100 | 51 | 0 | 97.6 | 20 | 0 | 14 | 99.1
17 | CCNc1nccc(-c2c(-c3ccc(F)cc3)ncn2C2CCN(C)CC2)n1 | 0 | 0 | 0 | 0 | 0 | 46 | 4 | 15 | 0 | 0 | 19 | 15 | 11 | 25 | 0 | 30 | 0 | 0 | 0 | 0
18 | Fc1cc(Cl)ccc1Nc1ccnc2cc(-c3ccc(CN4CCSCC4)o3)ccc12 [GW560106] | 0 | 5 | 0 | 0 | 21 | 34 | 53 | 35 | 0 | 3 | 99.8 | 0 | 0 | 40 | 28 | 63 | 0 | 1 | 45 | 5
19 | Cl.Cl.NCC(NC(=O)c1cc(-c2cccnc2)c(-c2ccnc3[nH]ccc23)s1)c1ccccc1 (stereo not shown) [GSK1323434] | 0 | 0 | 40 | 0 | 8 | 0 | 0 | 0 | 39 | 25 | 59 | 0 | 20 | 13 | 0 | 80 | 0 | 0 | 56 | 51
20 | O=C(O)C(F)(F)F.O=c1[nH]ccc2nc(N[C@@H]3CCNC3)nc(Nc3ccc4c(c3)S(=O)(=O)CC4)c12 [GSK2181306] | 90.4 | 65 | 91.7 | 70 | 81 | 12 | 97.5 | 94.7 | 93.5 | 91 | 99.9 | 68 | 92.2 | 91.7 | 26 | 96.6 | 0 | 3 | 24 | 98.1
